The record followed here is PubChem BioAssay (EPA / NIEHS).

By AC50 is commonly meant the concentration at which the activity in the assay is half-maximal.

Active and inactive are the calls of the source. Rule for the calls: active = hit-call score of the fitted dose curve at least 0.9, where 1 is the maximum; inactive = score below 0.9.

The experiment in a line: ATG_TCF_b_cat_CIS: Attagene CIS-FACTORIAL HepG2 Assay for human T-Cell-Factor with beta-catenin (TCF/b-cat) (AID 2282965). The note with it: HepG2 TCF/beta-catenin cis-reporter transcription, actives raise or lower the signal. Here is the method:
ATG_CIS is a cell-based, multiplexed-readout assay that uses HepG2, a human liver cell line, with measurements taken at 24 hours after chemical dosing in a 24-well plate.ATG_TCF_b_cat_CIS is one of 52 assay component(s) measured or calculated from the ATG_CIS assay. It is designed to make measurements of mRNA induction, a form of inducible reporter, as detected with fluorescence intensity signals by Reverse transcription polymerase chain reaction (RT-PCR) and Capillary electrophoresis technology.Data from the assay component ATG_TCF_b_cat_CIS was analyzed into 1 assay endpoint. This assay endpoint, ATG_TCF_b_cat_CIS, was analyzed with bidirectional fitting relative to DMSO as the negative control and baseline of activity. Using a type of inducible reporter, measures of mRNA for gain or loss-of-signal activity can be used to understand the reporter gene at the transcription factor-level as they relate to the gene TCF7 and TCF7L2 and LEF1 and TCF7L1. Furthermore, this assay endpoint can be referred to as a primary readout, because this assay has produced multiple assay endpoints where this one serves a reporter gene function. To generalize the intended target to other relatable targets, this assay endpoint is annotated to the dna binding intended target family, where the subfamily is HMG box protein.
Human liver HepG2 cells are transiently transfected with multiple reporter transcription units (MRTUs) in 6-well plates using FuGene 6 reagent (Roche; 3 ml FuGene/1 mg DNA). The MRTU constructs are regulated by a cis-regulating element (promoter). […] A major difference between the CIS and TRANS system is that in CIS activities of endogenous TFs are measured, whereas the TRANS assay evaluates changes in activities of exogenous, chimeric NR-Gal4 proteins. […] At the end of 24 hour incubation, total RNA was isolated using TriZol reagent (Invitrogen). The isolated RNA is then reverse-transcribed using oligo(dT) primer and Mo-MLV reverse transcriptase (Invitrogen) with DNAse I (Ambion) treatment for 30 min. The one-tenth of the produced cDNA was amplified by PCR using Taq DNA polymerase (Invitrogen) and two reporter sequence-specific primers. The PCR products were fluorescently labeled by primer extension with 6-arboxyfluorescein (6-FAM) 5'-labeled reporter sequence-specific primer (2 min at 95 C, 20 s at 68 C and 10 min at 72 C) and these products were digested with 5U of HpaI (New England Biolabs) for 2h at 37 C. The fragments were purified using Qiaquick PCR columns (Qiagen), analyzed on an ABI 3130xL genetic analyzer (Applied Biosystems) with peak positions identified by using a set of X-rhodamine (ROX)-labeled MapMarker1000 molecular weight standards (BioVentures). The raw capillary electrophoresis data was processed using Attagraph software (Attagene).
Turning to `O=C(Cc1ccccc1)OCCc1ccccc1`, the outcome was inactive.

For `O=CCCl`, the result was inactive.

As for `O=C(CCl)Nc1ccccc1`, the outcome was inactive.

`BrCC(Br)c1ccccc1` (stereo not given): the outcome was inactive.

Consider `CN(C)c1ccc(N=O)cc1`, for which the compound was called inactive.

For `CCCSP(=S)(OCC)Oc1ccc(Cl)cc1Cl` (stereo not given), the outcome was inactive.

As for `Cc1cc(Cl)ccc1OCCCC(=O)O`, the compound was classed as inactive.

With `N#Cc1ccncc1`, the compound was called inactive.

`C[C@]12CC[C@@H](O)C[C@@H]1CC[C@@H]1[C@@H]2CC[C@]2(C)C(=O)CC[C@@H]12`: the compound was classed as inactive.

`CC(C)(C)c1cc([N+](=O)[O-])cc(C(C)(C)C)c1O`: the outcome was inactive.

As to `O=S1(=O)OC(c2cc(Br)c(O)c(Br)c2)(c2cc(Br)c(O)c(Br)c2)c2ccccc21`, the AC50 is 121 µM (active).

Take `N#CCCC(Br)(C#N)CBr` (stereo not given): the AC50 is 51 µM (active).

As for `N#CS`, the outcome was inactive.

In the case of `c1ccc2c(c1)Oc1ccccc1O2`, the result was inactive.

Take `ClCc1ccccc1CCl`: the AC50 is 22.4 µM (active).

With `OC(c1ccc(Cl)cc1)(c1ccc(Cl)cc1)c1cccnc1`, the outcome was inactive.

As for `Fc1cccc(Cl)c1CCl`, the AC50 was 100 µM (active).

Regarding `CC(c1ccccc1)(c1ccc(O)cc1)c1ccc(O)cc1`, the AC50 is 16.9 µM (active).

As to `OC(Cc1ccccc1Cl)(Cn1[nH]cnc1=S)C1(Cl)CC1` (stereo not given), the result was inactive.

Consider `CC(C)O.CC(C)O.OCCN(CCO)CCO.OCCN(CCO)CCO.[Ti]`, for which the compound was classed as inactive.

Regarding `BrCc1ccc(Br)cc1`, the result was inactive.

As for `CCN(CCO)CCO`, the compound was called inactive.

For the compound `O=S(=O)(c1ccc(Cl)cc1)c1cc(Cl)c(Cl)cc1Cl`, the outcome was inactive.

Consider `CC(C)[N+](=O)[O-]`, for which the compound was called inactive.

Consider `CNC(=O)N(C)c1nc2ccccc2s1`, for which the outcome was inactive.

For the compound `C=C(C)C(=O)OCCCCOC(=O)C(=C)C`, the compound was classed as inactive.

Regarding `Cc1cc(Cl)ccc1O`, the outcome was inactive.

With `CC(c1ccc(O)cc1)c1ccc(O)cc1`, the outcome was inactive.

As to `Cc1cc(-c2cc(C)c(N)c(C)c2)cc(C)c1N`, the outcome was inactive.

As to `CCOP(=S)(OCC)SCS(=O)(=O)C(C)(C)C`, the compound was called inactive.

With `C=CC(=O)NC(C)(C)CC(C)=O`, the compound was called inactive.

For `CC(C=O)Cc1ccc2c(c1)OCO2` (stereo not given), the call was inactive.

Turning to `CC(=Cc1ccccc1)[N+](=O)[O-]`, the compound was classed as inactive.

Regarding `CC(C)=CC1C(C(=O)OCc2cccc(Oc3ccccc3)c2)C1(C)C` (stereo not given), the outcome was inactive.

In the case of `CCOc1ccc(N)cc1`, the call was inactive.

Take `C=CC(Cl)CCl` (stereo not given): the outcome was inactive.

For `CN(C)C(=S)S`, the result was inactive.

With `Nc1ncn[nH]1`, the outcome was inactive.

`O=C/C(Cl)=C(/Cl)C(=O)O`: the AC50 is 31.9 µM (active).

On to `C=CCN=C=S`, for which the compound was called inactive.
